Screening data (PubChem)
m5-HT2A agonist – mouse Htr2a agonists via beta-arrestin recruitment, primary screen, cell-based, luminescence. activation, % at 7.6 µM. CHO-K1 mHTR2A beta-arrestin complementation; percent of 30 µM serotonin response. 360,000 compounds, 0.66% hits. AID 624169, 2012;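 active means activation above a run cutoff, the mean activation of all tested compounds plus 3 SD, cut at about 14% in these data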
TLR4 MyD88 comp – inhibitors of TLR4-MyD88 association in cells, primary screen, cell-based, HeLa CL3-4, BLA complementation, FRET ratio. 200,000 compounds, 0.18% hits. inhibition, % at 8.4 µM. HeLa CL3-4 TLR4/MyD88 BLA complementation. Toll-like receptor 4 (Homo sapiens) + Myeloid differentiation primary response protein …; in the data active means inhibition above about 25%
CRFBP-R2 block – antagonists of CRF-BP/CRF-R2 complex, primary screen, cell-based, HEK293, calcium dye fluorescence, uHTS; CRF-induced calcium fluorescence; inhibition, % at 11.8 µM; 350,000 compounds, 0.59% hits;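 active means inhibition of the ligand-induced calcium signal above about 50% at the single tested concentration, limit read from the data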
NOD2 RIPK2 PPI – NOD2-RIPK2 binding disruptors in cells, primary screen, fluorescence, CHO cells, BLA complementation. CCF4 ratio. inhibition, % at 4.98 µM. 360,000 compounds, 0.38% hits. AID 624267, 2012; in the data active means inhibition above about 21%
ABHD5-PLIN5 inh – ABHD5-PLIN5 interaction inhibitors, primary screen, cell lysate, split luciferase complementation, luminescence; Perilipin-5 (Homo sapiens) + 1-acylglycerol-3-phosphate O-acyltransferase ABHD5 (Homo …; Split G. princeps luciferase complementation, 4 h; inhibition, % at 4 µM; 360,000 compounds, 0.78% hits;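 active means inhibition above the mean inhibition across every tested compound plus 3 SD, cut at about 22% in these data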
TLR9-MyD88 inh – inhibitors of TLR9-MyD88 association in cells, primary screen, cell-based, CHO, BLA complementation, fluorescence. Toll-like receptor 9 (Homo sapiens) + Myeloid differentiation primary response protein …. CCF4 FRET ratio. inhibition, % at 4.98 µM. 340,000 compounds, 0.21% hits. AID 504734, 2011;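 active means inhibition above the mean over all tested compounds plus 3 SD, cut at about 21% in these data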
OPRM1 ag – OPRM1 agonists via beta-arrestin recruitment, confirmation, counter-screen for mouse HTR2A agonist project, cell-based, luminescence, single concentration; U2OS OPRM1 beta-arrestin PathHunter; DMSO 0%, DAMGO 9.3 µM 100%; shares compounds with m5-HT2A agonist; activation, % at 9.3 µM; 2,300 compounds, 5.3% hits;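 active means mean activation above the mean of DMSO-only wells plus 3 SD, cut at about 0.5% in these data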
m5-HT2A ag conf – mouse HTR2A agonists, beta-arrestin recruitment, confirmation, cell-based, luminescence, CHO-K1 PathHunter, triplicate. 2,300 compounds, 19% hits. activation, % at 7.6 µM. AID 624381, 2012. shares compounds with m5-HT2A agonist. DMSO 0%, 30 µM serotonin 100%;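 active means mean activation across triplicates above the hit threshold derived in the original primary screen, cut at about 15% in these data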
Large screens that a line does not name were inactive (follow-up assays come after a bar, where shown); ! = not confirmed by another sample. An excerpt weighted towards active compounds, which were near 2.4% of everything screened.

CCN(CC)CCn1c(NC(=O)c2ccc(Cl)cc2)nc2ccccc21	m5-HT2A agonist 18.2 | m5-HT2A ag conf inactive
Cc1ccc(NC(=O)CSc2nc(N)cc(=O)[nH]2)cc1S(=O)(=O)N1CCCCCC1	m5-HT2A agonist 16 (no result: TLR4 MyD88 comp) | OPRM1 ag inactive | m5-HT2A ag conf inactive
C=CCN=c1scc(-c2ccco2)n1/N=C/c1ccc(O)c(O)c1O	m5-HT2A agonist 16 (no result: TLR4 MyD88 comp) | OPRM1 ag 1.9 | m5-HT2A ag conf 129
CCOc1cc(C(=O)NCC(=O)N/N=C/c2sccc2C)cc(OCC)c1OCC	m5-HT2A agonist 17 | OPRM1 ag inactive | m5-HT2A ag conf inactive
CC(C)C[C@H]1CN=C(N(C)C)N1CC(C)C	m5-HT2A agonist 24.1 (no result: TLR4 MyD88 comp) | OPRM1 ag inactive | m5-HT2A ag conf inactive
CC1=C(C(=O)N(C)C)CC(CC(=O)NC2CCCCC2)C(=O)N1CCCN1CCCC1=O (stereo not given)	m5-HT2A agonist 15.5 (no result: TLR4 MyD88 comp) | OPRM1 ag inactive | m5-HT2A ag conf inactive
CCOC(=O)CNc1c(-c2ccccc2)nc2ccc(Cl)cn12	none
O=C(c1ccccc1C(=O)N1CCN(c2ccccc2)CC1)N1CCN(c2ccccc2)CC1	m5-HT2A agonist 22.2 | OPRM1 ag inactive | m5-HT2A ag conf inactive
CNC(=O)Oc1ccc2c(c1)[C@]1(C)CCN(C)[C@@H]1N2C	m5-HT2A agonist 20.0! | OPRM1 ag inactive | m5-HT2A ag conf inactive
Cc1cccc(C)c1NC(=O)C1(C)CN(S(C)(=O)=O)CC(=O)N1CCCn1ccnc1 (stereo not given)	none (no result: TLR4 MyD88 comp, CRFBP-R2 block, TLR9-MyD88 inh)
CCc1cccc2c(C(=O)CSc3nncn3-c3ccc(OC)cc3)c[nH]c12	none
O=C(c1cc(-c2ccco2)on1)N1CCN(c2ccccc2)CC1	m5-HT2A agonist 29.6 | OPRM1 ag inactive | m5-HT2A ag conf inactive
Cc1ccc(CN2CCN(C(=O)c3ccco3)CC2)cc1	m5-HT2A agonist 43 | OPRM1 ag inactive | m5-HT2A ag conf 121
COc1ccc2c(c1OC)C(=O)OC2	none
COC(=O)C[C@H]1C[C@H]2c3cc(NC(=O)Nc4ccc(C(F)(F)F)cc4)ccc3O[C@H]2[C@@H](CO)O1	none (no result: TLR4 MyD88 comp)
O=C(CC1C(=O)NCCN1Cc1ccccc1C(F)(F)F)NCCn1cccn1 (stereo not given)	m5-HT2A agonist 15.6 | OPRM1 ag inactive | m5-HT2A ag conf inactive
Cc1[nH]c2ccccc2c1/C=N/NC(=O)c1cccc([N+](=O)[O-])c1	none (no result: TLR9-MyD88 inh)
COc1ccc(OC)c(/C=C/C(=O)OCC(=O)NC2CCCCCCC2)c1	m5-HT2A agonist 16 (no result: TLR4 MyD88 comp) | OPRM1 ag inactive | m5-HT2A ag conf inactive
CCCc1ccc(C(=O)CN2C(=O)C(=O)N(C3CCCC3)C2=O)cc1	m5-HT2A agonist 18 (no result: TLR4 MyD88 comp) | OPRM1 ag 1.3 | m5-HT2A ag conf inactive
CCOc1ccc(-c2ccc(SCC(=O)NCC3CCCO3)nn2)cc1 (stereo not given)	none
Oc1ccc(Br)c(CN2CCN(c3ncc(Cc4ccccc4)cn3)CC2)c1	none (no result: TLR4 MyD88 comp, CRFBP-R2 block, TLR9-MyD88 inh)
C[C@H](c1ccccc1)N1C[C@@H](COCc2ccccc2)Oc2cc(N3CC[C@@H](N(C)C)C3)ccc2S1(=O)=O	none (no result: TLR4 MyD88 comp, CRFBP-R2 block, TLR9-MyD88 inh)
Nc1nc(=O)n(C2CCC(CO)O2)cc1F (stereo not given)	none (no result: TLR4 MyD88 comp, CRFBP-R2 block, TLR9-MyD88 inh)
CCc1ccc(NC(=O)CCCN2C(=S)NC(C)(C)CC2C)cc1 (stereo not given)	none
Cc1ccsc1CN1CCN(c2ccccn2)CC1	m5-HT2A agonist 34.8 | OPRM1 ag inactive | m5-HT2A ag conf 97.9
O=C(COC(=O)C1CCN(S(=O)(=O)c2ccc3c(c2)OCCO3)CC1)NC1CCCCC1	none (no result: TLR4 MyD88 comp)
COc1ccc(-n2c(SCC(=O)Nc3cc(C(=O)O)ccc3C)nc3ccccc3c2=O)cc1Cl	m5-HT2A agonist 17.5 (no result: TLR4 MyD88 comp) | OPRM1 ag inactive | m5-HT2A ag conf inactive
COc1ccc([C@@H]2CC(=O)[C@@H]3CN(S(=O)(=O)c4ccc(C)cc4)[C@H](c4cccc(Cl)c4)C[C@@H]3N2S(=O)(=O)c2ccccc2)cc1	none (no result: TLR4 MyD88 comp, CRFBP-R2 block, TLR9-MyD88 inh)
CCCCNC(=O)C1(C)CCCCN1C(=O)c1ccc2c(c1)CCO2 (stereo not given)	m5-HT2A agonist 18 (no result: TLR4 MyD88 comp, CRFBP-R2 block, TLR9-MyD88 inh) | OPRM1 ag inactive | m5-HT2A ag conf inactive
COc1ccc(CSC(=S)NNc2ccccc2)cc1	none (no result: TLR4 MyD88 comp)
CCCCNC(=O)C(NC(=O)c1cccs1)C(=O)c1ccccc1 (stereo not given)	none (no result: TLR4 MyD88 comp, CRFBP-R2 block, TLR9-MyD88 inh)
Cc1cccc2sc(NNC(=O)c3ccc(S(=O)(=O)N4CC(C)CC(C)C4)cc3)nc12 (stereo not given)	m5-HT2A agonist 15.1, ABHD5-PLIN5 inh 38.4 | OPRM1 ag inactive | m5-HT2A ag conf inactive
COc1ccc(S(=O)(=O)Cc2ccc(C(=O)N3CCOCC3)o2)cc1	m5-HT2A agonist 16.9 | OPRM1 ag inactive | m5-HT2A ag conf inactive
O=C(C1CC(=O)N(c2ccc3c(c2)OCCO3)C1)N1CCN(S(=O)(=O)c2ccccc2F)CC1 (stereo not given)	m5-HT2A agonist 18 (no result: TLR4 MyD88 comp) | OPRM1 ag inactive | m5-HT2A ag conf inactive
CCOC(=O)C(C(=O)Nc1cccc(C)n1)C1CCCCC1 (stereo not given)	m5-HT2A agonist 14 | OPRM1 ag inactive | m5-HT2A ag conf inactive
O=S1(=O)CC(N2CC=CC2)CN1Cc1ccccc1 (stereo not given)	none (no result: TLR4 MyD88 comp, CRFBP-R2 block, TLR9-MyD88 inh)
CCOC1(OCC)OC(c2ccccc2)=C(C#N)C(C=Cc2ccccc2)C1(OCC)OCC (stereo not given)	none (no result: TLR4 MyD88 comp)
COC(=O)[C@]12CCCCC=C1N(Cc1cccc3ccccc13)C(=O)[C@H](CC(=O)NCc1cccc(C(F)(F)F)c1)C2	none (no result: TLR4 MyD88 comp, CRFBP-R2 block, TLR9-MyD88 inh)
CN(Cc1ccc(Cl)c(Cl)c1)C(c1cc2ccccc2o1)c1nnnn1C(C)(C)C (stereo not given)	none (no result: TLR4 MyD88 comp, CRFBP-R2 block, TLR9-MyD88 inh)
O=C(NCC1CCCN(C2Cc3ccccc3C2)C1)c1cccs1 (stereo not given)	m5-HT2A agonist 19 (no result: TLR4 MyD88 comp) | OPRM1 ag inactive | m5-HT2A ag conf 15
